Results filed as inconclusive are left out. Where a call stands in place of a potency, no number is given. The source made the active and inactive calls. The call rests on the fitted dose curve; in most records, active means well fitted inhibition curve with a large enough effect; inconclusive means small, poorly fitted or top-dose-only effect; inactive means flat fitted curve, though single readings scatter.
Potency means the concentration at half of the fitted maximal effect.

In the experiment the target is Dual specificity protein kinase CLK4 (Homo sapiens) (UniProt Q9HAZ1). Put plainly: qHTS Assay for Inhibitors of CDC-like Kinase 4 (Kinase-Glo Assay) (AID 1770). Further: nearly all actives have a fitted effect of over 65% in size. Particulars: recombinant Clk4, Kinase-Glo ATP depletion luminescence; series mostly up to 66.7 µM. The method, then: NIH Molecular Libraries Probe Production Centers Network [MLPCN] NIH Chemical Genomics Center [NCGC] MLPCN Grant: 1R03MH084827-01 Assay Submitter (PI): Tom Misteli NCGC Assay Overview: Clk4 (Invitrogen, cat# PV3839) was assayed using ATP and the RS repeat peptide (AnaSpec cat # 61722) as substrates. Following the Clk4 reaction, the remaining ATP levels were detected using Promega Kinase-Glo technology wherein the remaining ATP from the kinase reaction is detected using Ultra-Glo luciferase and D-luciferin which generates a bioluminescence signal from the ATP. The positive control for the assay was TG003 (Sigma-Aldrich, cat# 300801-52-9) which has been described as an inhibitor of Clk 4[1].
Dual specificity protein kinase CLK4 (Homo sapiens), sequence (Q9HAZ1 whole entry, looked up): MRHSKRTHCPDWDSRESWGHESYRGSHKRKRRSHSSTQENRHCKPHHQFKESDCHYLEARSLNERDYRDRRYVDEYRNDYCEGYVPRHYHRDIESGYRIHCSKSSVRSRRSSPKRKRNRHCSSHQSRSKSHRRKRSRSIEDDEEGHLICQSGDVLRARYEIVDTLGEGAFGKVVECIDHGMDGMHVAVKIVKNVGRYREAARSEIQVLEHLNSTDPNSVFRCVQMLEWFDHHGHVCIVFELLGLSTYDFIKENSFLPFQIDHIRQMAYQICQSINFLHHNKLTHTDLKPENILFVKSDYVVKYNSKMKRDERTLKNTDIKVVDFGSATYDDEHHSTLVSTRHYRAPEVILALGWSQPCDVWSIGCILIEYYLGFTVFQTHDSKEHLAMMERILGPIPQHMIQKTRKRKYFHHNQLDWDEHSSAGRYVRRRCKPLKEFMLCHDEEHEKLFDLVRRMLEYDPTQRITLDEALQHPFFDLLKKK
NCGC Assay Protocol Summary: Two uL/well of substrate-buffer solution (100 uM RS peptide, 1 uM ATP, 25 mM Tris pH7.5, 10 mM MgCl2, 0.5 mM EGTA, 2.5 mM DTT, 0.01% Triton X-100 final concentration) was dispensed into 1536-well, assay plates (Greiner, solid white medium-binding plates) with Aurora Discovery BioRAPTR Flying Reagent Dispenser (FRD; Beckton-Dickenson). Using a Kalypsys pin tool equipped with a 1536-pin tool, 23 nL of compound solution was transferred to the assay plate. One uL/ well Clk4-buffer solution (25 nM Clk4, 25 mM Tris pH 7.5, 10 mM MgCl2, 0.5 mM EGTA, 2.5 mM DTT, 0.01% Triton X-100, final concentrations) was then added using the FRD yielding a total kinase reaction volume of 3 uL/ well. After 4.5 hours of room temperature incubation, 3 uL Kinase-Glo reagent was added for a final assay volume of 6 uL/ well. Luminescence was detected with the ViewLux plate reader (Perkin Elmer, Waltham, MA) after 5 min incubation using a 5 second exposure time and 2x binning.
In general terms: In qHTS, concentration-response curves come from the screen itself.
On to `COc1cccc(-c2cncnc2NCCc2c[nH]c3ccc(OC)cc23)c1`, for which the Potency was 20 µM (active).

Turning to `CN1CCN(c2ncc3nc(CCc4ccccc4)c(=O)n(CCc4ccccc4)c3n2)CC1`, the Potency entry is “inactive”.

Regarding `N#Cc1ccccc1-c1ccc2ncnc(NCc3cccnc3)c2c1`, the Potency was 3.16 µM (active).

On to `COc1ccc2[nH]cc(CCNc3ncnc4ccc(-c5ccccc5OC)cc34)c2c1`, for which the Potency was 25.1 µM (active).

Consider `COc1cccc(-c2nc(NC3CC3)c3ccccc3n2)c1`, for which the Potency was 7.08 µM (active).

Consider `O=c1c(-c2cccc(F)c2)nc2cncnc2n1Cc1ccc(F)cc1`, for which the Potency result is “inactive”.

On to `COc1cccc(-c2ccc3ncnc(NCc4ccc(OC)cc4OC)c3c2)c1`, for which the Potency is 35.5 µM (active).

With `CN1CCN(c2ncc3nc(-c4cccc(C#N)c4)c(=O)n(CCc4ccccc4)c3n2)CC1`, the Potency result was “inactive”.

For `COc1ccc(-c2nc3cnc(N4CCN(C)CC4)nc3n(CCc3ccccc3)c2=O)cc1`, the Potency entry is “inactive”.

In the case of `COc1cccc(Cn2c(=O)c(CCc3ccccc3)nc3cnc(N4CCN(C)CC4)nc32)c1`, the Potency entry was “inactive”.

In the case of `CN1CCN(c2ncc3nc(-c4cn(C)c5ccccc45)c(=O)n(C[C@H]4CCCO4)c3n2)CC1`, the Potency result was “inactive”.

In the case of `COc1cccc(Cn2c(=O)c(CCc3ccccc3)nc3cnc(N(C)C)nc32)c1`, the Potency result was “inactive”.

Regarding `COc1ccc(Oc2ncc3nc(-c4ccccc4)c(=O)n(C[C@H]4CCCO4)c3n2)cc1`, the Potency result is “inactive”.

Regarding `CN(C)c1nc(-c2cccc(C#N)c2)nc2ccccc12`, the Potency is 15.8 µM (active).

For `COc1ccc(Oc2ncc3nc(-c4cc(F)cc(F)c4)c(=O)n(C4CC4)c3n2)cc1`, the Potency entry was “inactive”.

Consider `Cc1nc2cnc(OCc3ccccc3)nc2n(CCc2ccccc2)c1=O`, for which the Potency entry was “inactive”.

Turning to `c1ccc2c(NCCN3CCOCC3)nc(-c3ccc4c(c3)OCO4)nc2c1`, the Potency entry was “inactive”.

Take `COc1ccc2[nH]cc(CCNc3ncnc4ccc(-c5ccoc5)cc34)c2c1`: the Potency was 0.794 µM (active).

As to `CN(Cc1ccco1)c1nc(-c2cccnc2)nc2ccccc12`, the Potency is 15.8 µM (active).

Take `c1ccc2c(NCCN3CCOCC3)nc(-c3ccoc3)nc2c1`: the Potency entry was “inactive”.

With `COc1cccc(-c2ccc3ncnc(N4CCNCC4)c3c2)c1`, the Potency was 1.78 µM (active).

In the case of `COCCn1c(=O)c(-c2ccccc2)nc2cnc(Oc3cccc(Cl)c3)nc21`, the Potency result is “inactive”.

Consider `Clc1ccccc1-c1nc(Nc2ccncc2)c2ccccc2n1`, for which the Potency is 7.94 µM (active).

For `Cc1ccccc1-c1ccc2ncnc(-n3ccnc3)c2c1`, the Potency was 7.94 µM (active).

Take `COc1cccc(-c2cncnc2NCc2ccccc2OC)c1`: the Potency is 14.1 µM (active).

As to `COc1ccc(CNc2ncncc2-c2ccccc2OC)c(OC)c1`, the Potency result was “inactive”.

`COCCn1c(=O)c(CCc2ccccc2)nc2cnc(Oc3ccccc3)nc21`: the Potency result is “inactive”.

On to `COCCn1c(=O)c(CCc2ccccc2)nc2cnc(OCc3ccccc3)nc21`, for which the Potency result is “inactive”.

For the compound `CN(C)c1ncc2nc(CCc3ccccc3)c(=O)n(CCc3ccccc3)c2n1`, the Potency entry is “inactive”.

Consider `CN(C)c1ccc(-c2nccc(Nc3ccc(F)cc3)n2)cc1`, for which the Potency was 17.8 µM (active).

In the case of `COc1ccccc1CNc1ncncc1-c1ccc2c(c1)OCO2`, the Potency was 2.24 µM (active).

In the case of `O=c1c(CCc2ccccc2)nc2cnc(Oc3ccccc3)nc2n1C1CC1`, the Potency entry is “inactive”.

Regarding `CN(Cc1ccco1)c1ncnc2ccc(-c3cccc(NS(C)(=O)=O)c3)cc12`, the Potency is 7.08 µM (active).

On to `Cn1c(=O)c(-c2ccc(Cl)cc2)nc2cncnc21`, for which the Potency result was “inactive”.

As to `c1cncc(CNc2nc(-c3cccnc3)nc3ccccc23)c1`, the Potency is 7.08 µM (active).

For the compound `CN1CCN(c2ncc3nc(-c4ccccc4)c(=O)n(Cc4cccs4)c3n2)CC1`, the Potency result was “inactive”.

`COc1ccc2[nH]cc(CCNc3cc(-c4ccccc4OC)ncn3)c2c1`: the Potency is 12.6 µM (active).

Regarding `Cc1cccc(CNc2ncncc2-c2ccccc2C)c1`, the Potency result was “inactive”.

Turning to `Cc1nc2cnc(N3CCN(C)CC3)nc2n(CCc2ccccc2)c1=O`, the Potency entry was “inactive”.

With `FC(F)(F)c1ccccc1-c1nc(NCc2cccnc2)c2ccccc2n1`, the Potency entry was “inactive”.

The values are drawn from PubChem BioAssay (NCATS).
